Of roughly 7,900 targets only a part is listed; those with a hit were picked by preference. About 0.6% of all pairs of compound and target were hits. Values without a mark were called inactive.
Compound: c1cn2cc(-c3ccc4cn[nH]c4c3)nc(Nc3ccc(N4CCOCC4)cc3)c2n1 [entospletinib]
Experiment: log2 fold change, soluble protein after heating vs DMSO (PISA); higher = thermal stabilisation; K562 cells, 10 uM, 30 min; active = over 0.2 and 3.5 SD of the protein, either way, in both replicates (recomputed)
In short: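 K562 cells (2×10^6 cells/mL) were treated with 10 μM compound for 30 min, and aliquots were heated for 3 min over 48°C-58°C. Pooled aliquots were extracted in PBS with 0.5% NP-40 at 4°C, and the supernatant after 21,000xg for 90 min was measured by TMTpro 16plex LC-MS/MS with channel sums equalised. Reported thermal stability, relative to control samples and from duplicates, is a log2 fold change.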

Sequence of UniProt Q13409 (Q13409 whole entry, looked up): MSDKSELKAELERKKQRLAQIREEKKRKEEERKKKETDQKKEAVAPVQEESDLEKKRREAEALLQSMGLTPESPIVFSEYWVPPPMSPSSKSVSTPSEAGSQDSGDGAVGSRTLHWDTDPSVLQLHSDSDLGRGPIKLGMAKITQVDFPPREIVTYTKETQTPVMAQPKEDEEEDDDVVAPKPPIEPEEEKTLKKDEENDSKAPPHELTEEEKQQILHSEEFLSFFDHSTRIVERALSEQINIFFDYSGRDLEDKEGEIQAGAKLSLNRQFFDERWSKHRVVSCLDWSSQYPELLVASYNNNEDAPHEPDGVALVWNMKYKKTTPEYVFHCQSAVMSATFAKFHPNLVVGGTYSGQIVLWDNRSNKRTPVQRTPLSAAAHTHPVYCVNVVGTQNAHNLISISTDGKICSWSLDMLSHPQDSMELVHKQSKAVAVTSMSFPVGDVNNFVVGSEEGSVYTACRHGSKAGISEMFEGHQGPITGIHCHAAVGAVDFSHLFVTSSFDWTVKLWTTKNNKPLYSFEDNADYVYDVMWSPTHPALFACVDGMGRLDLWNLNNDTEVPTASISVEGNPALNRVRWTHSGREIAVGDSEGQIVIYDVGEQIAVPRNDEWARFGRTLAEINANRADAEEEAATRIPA
Sequence of UniProt Q9NWS6 (Q9NWS6 whole entry, looked up): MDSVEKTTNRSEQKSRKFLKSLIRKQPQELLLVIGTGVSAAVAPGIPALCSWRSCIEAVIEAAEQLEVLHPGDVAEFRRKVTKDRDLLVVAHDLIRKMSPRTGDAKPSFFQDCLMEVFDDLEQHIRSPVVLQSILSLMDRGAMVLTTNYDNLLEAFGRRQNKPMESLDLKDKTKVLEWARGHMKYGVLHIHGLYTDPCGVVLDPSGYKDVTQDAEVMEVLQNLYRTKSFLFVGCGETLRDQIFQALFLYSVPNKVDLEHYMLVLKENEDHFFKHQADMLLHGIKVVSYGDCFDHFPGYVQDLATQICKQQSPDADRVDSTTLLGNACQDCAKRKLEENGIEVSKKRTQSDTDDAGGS
Sequence of UniProt Q9NX74 (Q9NX74 whole entry, looked up): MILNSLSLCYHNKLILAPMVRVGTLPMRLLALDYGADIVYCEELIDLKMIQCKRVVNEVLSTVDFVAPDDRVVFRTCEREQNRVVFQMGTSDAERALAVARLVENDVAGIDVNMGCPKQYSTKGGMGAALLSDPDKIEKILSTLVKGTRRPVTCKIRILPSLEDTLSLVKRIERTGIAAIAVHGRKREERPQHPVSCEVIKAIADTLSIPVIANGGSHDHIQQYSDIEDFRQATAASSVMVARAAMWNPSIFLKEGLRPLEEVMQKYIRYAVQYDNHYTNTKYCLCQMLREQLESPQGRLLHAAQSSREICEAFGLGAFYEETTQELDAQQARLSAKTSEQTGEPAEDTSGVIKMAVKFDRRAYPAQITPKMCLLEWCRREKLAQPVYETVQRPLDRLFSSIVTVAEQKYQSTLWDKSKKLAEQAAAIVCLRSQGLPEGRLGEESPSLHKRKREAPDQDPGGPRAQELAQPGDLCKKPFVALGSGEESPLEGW
Sequence of UniProt Q03468 (Q03468 whole entry, looked up): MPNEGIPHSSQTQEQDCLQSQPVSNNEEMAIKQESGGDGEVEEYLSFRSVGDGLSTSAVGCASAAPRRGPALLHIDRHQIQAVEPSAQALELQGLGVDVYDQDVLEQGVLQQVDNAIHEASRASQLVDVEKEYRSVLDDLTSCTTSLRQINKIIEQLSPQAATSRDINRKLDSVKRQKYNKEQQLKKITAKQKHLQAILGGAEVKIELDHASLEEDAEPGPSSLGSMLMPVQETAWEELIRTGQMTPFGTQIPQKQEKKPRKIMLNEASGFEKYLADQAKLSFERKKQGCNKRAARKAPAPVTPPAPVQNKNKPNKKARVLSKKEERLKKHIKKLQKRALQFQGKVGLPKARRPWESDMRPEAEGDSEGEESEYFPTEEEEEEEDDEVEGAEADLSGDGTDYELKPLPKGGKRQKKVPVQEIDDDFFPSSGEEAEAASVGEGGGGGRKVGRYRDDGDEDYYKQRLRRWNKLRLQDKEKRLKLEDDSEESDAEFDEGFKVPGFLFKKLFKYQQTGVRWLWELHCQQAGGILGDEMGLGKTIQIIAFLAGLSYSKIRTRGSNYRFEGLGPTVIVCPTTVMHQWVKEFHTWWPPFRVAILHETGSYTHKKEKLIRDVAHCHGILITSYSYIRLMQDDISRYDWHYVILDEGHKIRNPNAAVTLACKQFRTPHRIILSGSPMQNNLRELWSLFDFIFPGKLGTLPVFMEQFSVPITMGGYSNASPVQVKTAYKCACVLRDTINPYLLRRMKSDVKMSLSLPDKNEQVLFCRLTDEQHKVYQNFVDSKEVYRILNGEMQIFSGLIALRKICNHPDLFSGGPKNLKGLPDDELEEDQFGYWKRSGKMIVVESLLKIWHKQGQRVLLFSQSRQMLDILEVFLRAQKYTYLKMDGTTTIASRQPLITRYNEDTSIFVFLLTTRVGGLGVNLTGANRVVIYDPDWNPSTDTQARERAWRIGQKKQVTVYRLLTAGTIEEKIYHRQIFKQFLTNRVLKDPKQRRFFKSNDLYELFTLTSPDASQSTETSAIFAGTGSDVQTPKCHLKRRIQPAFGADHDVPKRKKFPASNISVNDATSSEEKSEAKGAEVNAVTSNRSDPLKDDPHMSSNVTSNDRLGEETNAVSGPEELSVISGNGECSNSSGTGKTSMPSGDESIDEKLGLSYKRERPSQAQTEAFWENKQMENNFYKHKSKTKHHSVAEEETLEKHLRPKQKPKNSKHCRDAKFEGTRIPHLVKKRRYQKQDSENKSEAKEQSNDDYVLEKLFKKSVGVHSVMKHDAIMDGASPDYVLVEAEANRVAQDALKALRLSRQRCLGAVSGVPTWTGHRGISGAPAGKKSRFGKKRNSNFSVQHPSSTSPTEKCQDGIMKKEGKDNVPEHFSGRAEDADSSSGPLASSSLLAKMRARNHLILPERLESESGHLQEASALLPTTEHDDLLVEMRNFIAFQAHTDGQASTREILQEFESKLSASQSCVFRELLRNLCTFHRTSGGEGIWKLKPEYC
Sequence of UniProt P24534 (P24534 whole entry, looked up): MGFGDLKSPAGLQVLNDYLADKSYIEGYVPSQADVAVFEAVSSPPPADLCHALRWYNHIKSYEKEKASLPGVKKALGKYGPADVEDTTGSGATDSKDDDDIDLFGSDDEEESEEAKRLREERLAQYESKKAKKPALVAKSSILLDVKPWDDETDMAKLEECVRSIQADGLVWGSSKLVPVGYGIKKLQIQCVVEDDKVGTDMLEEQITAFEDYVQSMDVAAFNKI
Sequence of UniProt P39656 (P39656 whole entry, looked up): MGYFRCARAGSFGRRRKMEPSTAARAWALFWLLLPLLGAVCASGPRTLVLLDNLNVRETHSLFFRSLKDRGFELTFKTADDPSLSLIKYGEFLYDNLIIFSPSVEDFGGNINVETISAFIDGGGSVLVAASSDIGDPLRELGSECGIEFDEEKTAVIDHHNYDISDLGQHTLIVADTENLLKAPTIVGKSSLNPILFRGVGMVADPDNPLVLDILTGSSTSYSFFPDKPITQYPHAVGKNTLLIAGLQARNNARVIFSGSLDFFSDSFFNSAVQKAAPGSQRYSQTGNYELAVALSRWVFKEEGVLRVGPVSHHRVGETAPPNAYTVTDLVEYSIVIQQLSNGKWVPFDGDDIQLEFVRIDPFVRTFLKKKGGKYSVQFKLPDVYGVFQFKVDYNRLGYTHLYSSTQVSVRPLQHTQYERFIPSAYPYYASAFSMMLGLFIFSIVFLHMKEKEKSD
Sequence of UniProt Q9NYP7 (Q9NYP7 whole entry, looked up): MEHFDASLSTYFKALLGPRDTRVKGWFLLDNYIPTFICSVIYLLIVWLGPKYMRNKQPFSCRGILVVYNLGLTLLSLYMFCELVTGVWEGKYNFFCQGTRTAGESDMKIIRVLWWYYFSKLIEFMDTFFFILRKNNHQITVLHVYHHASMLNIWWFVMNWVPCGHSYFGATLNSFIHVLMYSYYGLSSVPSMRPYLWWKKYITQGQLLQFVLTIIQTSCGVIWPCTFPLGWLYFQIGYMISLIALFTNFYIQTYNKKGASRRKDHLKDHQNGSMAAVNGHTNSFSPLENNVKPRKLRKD
Sequence of UniProt Q9UBQ6 (Q9UBQ6 whole entry, looked up): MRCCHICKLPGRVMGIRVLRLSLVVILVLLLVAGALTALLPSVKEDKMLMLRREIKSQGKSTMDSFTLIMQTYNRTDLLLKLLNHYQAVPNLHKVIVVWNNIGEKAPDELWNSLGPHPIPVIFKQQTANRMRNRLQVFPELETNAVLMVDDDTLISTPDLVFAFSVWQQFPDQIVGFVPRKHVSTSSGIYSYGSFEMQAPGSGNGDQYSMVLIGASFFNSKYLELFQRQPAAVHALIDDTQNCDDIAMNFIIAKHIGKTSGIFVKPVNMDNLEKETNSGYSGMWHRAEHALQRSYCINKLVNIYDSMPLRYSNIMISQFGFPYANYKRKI
Sequence of UniProt P0CG12 (P0CG12 whole entry, looked up): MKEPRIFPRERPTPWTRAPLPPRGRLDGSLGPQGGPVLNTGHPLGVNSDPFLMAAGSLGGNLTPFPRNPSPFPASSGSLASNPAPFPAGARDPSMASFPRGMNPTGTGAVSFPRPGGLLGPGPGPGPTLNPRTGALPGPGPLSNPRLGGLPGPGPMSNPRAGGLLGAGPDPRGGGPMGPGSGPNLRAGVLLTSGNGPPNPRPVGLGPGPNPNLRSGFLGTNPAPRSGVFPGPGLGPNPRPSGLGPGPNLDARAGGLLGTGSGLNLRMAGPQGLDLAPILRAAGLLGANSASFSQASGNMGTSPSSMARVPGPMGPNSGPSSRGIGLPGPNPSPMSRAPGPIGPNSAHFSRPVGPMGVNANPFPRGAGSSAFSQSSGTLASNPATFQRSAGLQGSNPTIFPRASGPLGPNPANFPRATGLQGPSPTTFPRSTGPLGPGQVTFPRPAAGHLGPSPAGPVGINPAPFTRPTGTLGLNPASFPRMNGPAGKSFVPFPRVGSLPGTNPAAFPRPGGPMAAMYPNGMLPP

Target	log2 fold change
DUS2 (UniProt Q9NX74)	-0.063
ERLIN2 (UniProt O94905)	-0.062
DNAH5 (UniProt Q8TE73)	-0.039
DERPC (UniProt P0CG12)	0.125
FAM3A (UniProt P98173)	0.023
DMXL1 (UniProt Q9Y485)	0.04
EFL1 (UniProt Q7Z2Z2)	-0.06
EPHX2 (UniProt P34913)	0.05
CTSZ (UniProt Q9UBR2)	0.13
FAF2 (UniProt Q96CS3)	-0.015
FAM118A (UniProt Q9NWS6)	0.248
EIF4G3 isoform 3 (UniProt O43432)	0.118
ESYT1 isoform 2 (UniProt Q9BSJ8)	0.003
DTNBP1 (UniProt Q96EV8)	0.004
ERCC6 (UniProt Q03468)	0.045
EXOC2 (UniProt Q96KP1)	-0.005
DDOST (UniProt P39656)	-0.014
EHBP1L1 (UniProt Q8N3D4)	-0.013

Target	log2 fold change
EHD2 (UniProt Q9NZN4)	-0.038
DYNC1I2 isoform 2 (UniProt Q13409)	0.082
DOHH (UniProt Q9BU89)	0.1
ESS2 (UniProt Q96DF8)	0.118
EDRF1 (UniProt Q3B7T1)	-0.036
DHPS (UniProt P49366)	-0.003
CYP24A1 (UniProt Q07973)	0.019
ECH1 (UniProt Q13011)	0.024
ELOVL5 isoform 2 (UniProt Q9NYP7)	0.063
EOGT (UniProt Q5NDL2)	0.005
DIAPH1 (UniProt O60610)	0.1
EMD (UniProt P50402)	0.102
EIF2AK3 (UniProt Q9NZJ5)	-0.03
DYNC1I2 isoform 5 (UniProt Q13409)	0.038
EEF1B2 (UniProt P24534)	0.038
EXTL2 (UniProt Q9UBQ6)	0.03
F5 (UniProt P12259)	0.133

— the supplement of paper PMC10849652
